In the supplement of paper PMC4380459:

tested on: tubulin (bovine brain); assay: tubulin polymerization end-point dOD, fold change relative to DMSO vehicle; higher = more polymerization (stabilization); conditions: 50 µM; 60 min; 37 °C
Outline: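 In 384-well plates, compound at a final 50 μM in 0.5% DMSO was assembled on ice with bovine brain tubulin (4 mg/ml in G-PEM buffer) from the Cytoskeleton HTS-Tubulin polymerization kit, then read at 340 nm every minute for 1 hour at 37°C in a Tecan reader. Each value is the end-point change in optical density as percent fold change versus DMSO vehicle, scaled per run by the means and standard deviations of DMSO and reference-control wells.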

First: CCOc1ccc2nc(SCC(=O)Nc3ccc(OC)cc3OC)c(C)cc2c1
Second: COc1ccc(OC)c(NC(=O)CSc2nc3ccc(OC)cc3cc2C)c1
The “tubulin polymerization end-point dOD” value of the first is higher: 14.5% for the first, -30.7% for the second.

Compared with `Cc1ccc(/C=N\NC(=O)COc2ccccc2Br)c(C)c1`, `COc1ccc(/C=N/NC(=O)c2cccc(F)c2)cc1I` is higher in “tubulin polymerization end-point dOD” value: -56.5% for the first, 10.5% for the second.

First: CCOC(=O)Nc1nc2ccccc2[nH]1
Second: COc1cn(-c2ccccc2)nc1C(=O)N1CCc2ccccc21
The “tubulin polymerization end-point dOD” value of the first is higher: 0.459% for the first, -57.4% for the second.

Compared with `COc1ccc2nc(/C=C/c3cccc(F)c3)sc2c1`, `Clc1ccc2sc(/C=C/c3cccnc3)nc2c1` is higher in “tubulin polymerization end-point dOD” value: 6.83% for the first, 47.1% for the second.

Going from `CC(=O)c1c(C)cc(C)c(CSc2nnc(-c3ccc(F)cc3)n2C)c1C` to `CCS(=O)(=O)N1CCc2cc(C3=NN=C(NCc4ccc5c(c4)OCO5)SC3)ccc21`, the “tubulin polymerization end-point dOD” value rises from -75.9% to 227%.

With `COc1ccc(Cl)cc1NC(=O)C1CCCN1C(=O)Nc1ccccc1OC` (stereo unspecified) the “tubulin polymerization end-point dOD” value was -2.01%.
